High-throughput results from PubChem.
Cardio protect – modulators protecting cardiomyocytes from myocardial damage. H9c2 cardiomyocytes, H2O2 injury protection, ATPLite, 2 h. protection from H2O2 cell death, % at 20 µM. 360,000 compounds, 0.63% hits. AID 588492;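 active = compounds giving at least 50% protection of heart cells from peroxide-induced death in the single-dose screen, raw or plate-pattern-corrected value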;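 note: 0% = DMSO wells with peroxide and 100% = DMSO wells without peroxide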
PfM18AAP inh – PfM18AAP enzyme inhibition. recombinant PfM18AAP, H-Glu-NHMec fluorogenic cleavage. inhibition, % at 7.35 µM. 290,000 compounds, 1.2% hits. AID 1822;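 active = inhibition above the campaign mean inhibition over all tested compounds plus 3 SD, cut at about 28% in these data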;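 note: 0% = plate median of test compound wells and 100% = 2 mM ZnCl2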
PHOSPHO1 inh – inhibitors of human PHOSPHO1 phosphatase; recombinant PHOSPHO1, absorbance phosphatase assay; 290,000 compounds, 1.1% hits; Q8TCT1; inhibition, % at 13.3 µM; in the data active = inhibition above about 60%
Target sequence (Q8TCT1 whole entry, looked up): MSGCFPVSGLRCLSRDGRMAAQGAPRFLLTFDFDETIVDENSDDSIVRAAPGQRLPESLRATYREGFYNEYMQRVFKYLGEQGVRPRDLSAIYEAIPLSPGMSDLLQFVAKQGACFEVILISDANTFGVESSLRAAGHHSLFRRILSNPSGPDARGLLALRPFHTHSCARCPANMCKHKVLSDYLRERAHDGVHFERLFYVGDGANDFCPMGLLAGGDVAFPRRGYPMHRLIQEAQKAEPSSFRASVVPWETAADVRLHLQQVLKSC
PfGluPho inh – PfG6PD (Plasmodium falciparum) enzyme inhibition; 350,000 compounds, 0.78% hits; AID 504690; inhibition, % at 20 µM; PfGluPho enzyme, NADPH resazurin-diaphorase fluorescence;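 active = inhibition reaching at least a set limit at 20 µM in the primary screen, cut at about 59% in these data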;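 note: 0% = DMSO wells with substrate and 100% = DMSO wells lacking glucose-6-phosphate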
ALR H2O2 inh – inhibitors of human sulfhydryl oxidase ALR; P55789; purified ALR, DTT oxidation, H2O2 HRP-luminol luminescence; 290,000 compounds, 3.8% hits; inhibition, % (test concentration not listed); AID 485317;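 active = mean replicate inhibition above about 79%, with every replicate also reaching it, limit read from the data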
Target sequence (P55789 whole entry, looked up): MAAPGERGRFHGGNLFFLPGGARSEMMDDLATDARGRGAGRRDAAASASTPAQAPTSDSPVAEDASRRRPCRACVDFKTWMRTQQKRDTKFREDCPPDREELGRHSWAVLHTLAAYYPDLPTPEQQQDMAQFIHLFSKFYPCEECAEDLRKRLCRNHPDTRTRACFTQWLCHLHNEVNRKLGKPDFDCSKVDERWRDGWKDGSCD
Starred values were filed as active, the others as inactive; . = no result given. An excerpt weighted towards active compounds, which were near 5.6% of everything screened.

SMILES	Cardio protect	PfM18AAP inh	PHOSPHO1 inh	PfGluPho inh	ALR H2O2 inh
Cc1c(O)ccc(/C=N/Nc2nc(-c3cccnc3)nc3ccccc23)c1O	20	29*	49	17	14
CCNC(=S)NNC(=O)Nc1ccccc1	17	21	79*	4	6
O=C(Cn1cnc2ccccc2c1=O)Nc1nnc(C2CC2)s1	-3	4	-6	-7	4
CC(C)NC(=O)Cn1nnc(-c2ccccc2)c1COc1ccc2ccccc2c1	-5	.	.	.	.
Cc1nnn(-c2nonc2N)c1C(=O)N/N=C/c1ccccc1O	54*	-4	-17	-18	-13
O=C(NCCN1CCOCC1)c1ccccc1N1C(=O)[C@@H]2Cc3c([nH]c4ccccc34)C(c3ccccc3)N2C1=O (some centres not stated)	20	-3	29	5	99*
CCc1ccccc1Nc1ccc(C(=O)O)cc1N	-4	3	-2	-28	99*
CCOc1ccccc1NC(=O)c1ccc2c(=O)n3c(nc2c1)CCCCC3	1	4	75*	7	-3
COc1cccc(C2c3[nH]c4ccccc4c3C[C@H]3C(=O)N(c4ccccc4C(=O)NCCCN4CCOCC4)C(=O)N23)c1 (some centres not stated)	40	9	29	14	99*
Cc1ccc(S(=O)(=O)N(C(=O)c2ccncc2)c2ccc(OC(=O)c3ccncc3)cc2)c(C)c1	32	-4	-7	-6	16
CCOc1cc(/C=N/NC(=O)N/N=C/c2ccc(O)c(OCC)c2)ccc1O	.	.	.	30	99*
COc1ccc(Nc2nnc(SCC(=O)c3cc(C)n(CC4CCCO4)c3C)s2)cc1 (configuration not stated)	-4	4	98*	18	-23
Nc1c(Nc2ccccc2)c2ccccc2oc1=O	-2	2	-7	-21	98*
Cc1nnc(Sc2nc3ccccc3o2)c2ccccc12	10	-4	-8	12	97*
CCCCCCCNc1cccc(C)c1	-8	-2	28	12	-6
O=C(Cc1cccc(NC(=O)C2CCCN(C(=O)C3CCCC3)C2)c1)Nc1ccc(C(=O)N2CCOCC2)cc1 (configuration not stated)	-1	.	.	-7	.
CCOc1ccc(NC(=O)CCN2CCN(S(=O)(=O)c3cc(Cl)ccc3OC)CC2)cc1	-10	-13	18	7	-5
CC(C)NC(=O)/C(C#N)=C/c1ccc(N(C)C)o1	14	5	-4	3	98*
COc1ccc(N2CCN(C(=O)c3ccc(Cl)c(S(=O)(=O)N4CCOCC4)c3)CC2)cc1	-7	.	.	0	.
COc1ccccc1-c1cnc(C(O)c2cc(Cl)cc(Cl)c2)[nH]1 (configuration not stated)	-4	.	.	.	.
CCOc1ccccc1NC(=O)CN1C(=O)CSC(C)C1=O (configuration not stated)	-6	0	65*	9	.
Cc1ccc(Nc2nc(N)nc(N)c2N=O)cc1C	-1	.	.	.	.
O=C(N/C(=C\c1ccco1)C(=O)N1CCCC1)c1ccccc1	-2	32*	32	-13	25
Cc1c(N=C2SCC(=O)N2/N=C\c2ccc(Br)cc2)c(=O)n(-c2ccccc2)n1C	-7	6	2	0	92*
COC(=O)CC1SC(=O)NC1=Nc1ccc(O)cc1 (configuration not stated)	0	3	-32	0	96*
SMILES	Cardio protect	PfM18AAP inh	PHOSPHO1 inh	PfGluPho inh	ALR H2O2 inh
COC(=O)CCC/C=C1/SCC(NC(=O)c2ccccc2)C1O (configuration not stated)	-1	-11	21	-7	97*
CCN1CCN(c2ccc(N3CCN(S(=O)(=O)c4cccc([N+](=O)[O-])c4)CC3)nn2)CC1	9	.	.	1	.
COc1ccc(NC(=S)N2CCN(S(=O)(=O)c3ccc(F)cc3)CC2)cc1	2	1	66*	-1	-22
O=C/C=C/c1c(-c2ccccc2)cc2oc3ccccc3cc1-2	-7	22	7	22	.
CC(=O)Nc1cccc(C(=O)NC(C)c2ccc(-n3ccnc3)cc2)c1 (configuration not stated)	3	7	44	-3	2
Cc1ccc(CN2CCC[C@]3(N[C@H](c4ccc(C(F)(F)F)cc4)[C@@H]4C(=O)N(Cc5ccccc5)C(=O)[C@@H]43)C2=O)cc1	-10	.	.	13	.
CC1(Cc2ccccc2C#N)C(=O)Nc2ccc(-c3ccccc3)cc21 (configuration not stated)	-4	.	.	.	.
CC(NC(=O)C(=O)N1CCOCC1)C(c1cccs1)N1CCN(c2ccccc2F)CC1 (configuration not stated)	-3	-11	12	12	15
COc1ccc(C(CNC(=O)c2cccc(S(=O)(=O)Nc3ccc(F)cc3)c2)N2CCCCC2)cc1 (configuration not stated)	7	.	.	1	.
Cc1ccc2nc(SCc3nnc(-c4ccccc4)o3)[nH]c2c1	6	5	20	49	13
CCc1nnc(NS(=O)(=O)c2ccc(NC(=O)OC)cc2)s1	3	-6	33	-9	98*
O=C(C[C@H]1C/C=C\CC[C@H](Cc2ccc(F)cc2)C(=O)OC[C@H]2CCCN2C1=O)N[C@@H](CO)Cc1ccccc1	4	.	.	4	-9
Cn1c(CSCc2ccc(Cl)cc2)nnc1SCC(=O)Nc1nc2ccccc2s1	-7	-5	73*	-2	9
COc1ccc(C(=O)C[N+]2(C)CCOCC2)cc1	3	3	80*	-15	-2
N#CC1=C(N)N(c2ccccc2)C(c2ccco2)C1(C#N)C#N (configuration not stated)	9	4	28	-15	94*
COc1ccc(-c2nc(CSCC(=O)N3CCC(C(N)=O)CC3)c(C)o2)cc1OC	-2	-13	-17	22	99*
O=C(C1CCCCC1)N1CCN=C1SCc1cccnc1	-2	8	1	-2	100*
Cn1nccc1C(=O)OCC(=O)Nc1ccccc1Cl	0	-1	2	-1	.
O=C(NCc1cccs1)c1csc([C@@H]2O[C@H](CO)[C@H](O)[C@H](O)[C@H]2O)n1	2	.	.	.	.
CCC(=O)Nc1ccc(C(=O)CSc2nnc(-c3ccc(O)cc3)n2CC2CCCO2)cc1OC (configuration not stated)	6	-8	30	2	82*
CCCCN(Cc1nc2ccccc2c(=O)[nH]1)C(=O)c1nn(C)c(=O)c2ccccc12	32	.	.	13	.
C=CCNC(=O)c1onc(CSc2ccc(OC)cc2)c1C(=O)O	13	-4	7	4	13
Cc1ccc(Cl)cc1N1CCN(C(=O)c2noc(C)c2[N+](=O)[O-])CC1	-2	2	44	9	9
O=C(NCC(c1ccco1)N1CCOCC1)C1CCCCC1 (configuration not stated)	-1	.	.	9	2
O=C(Cc1ccccc1F)NCC(c1ccco1)N1CCCCC1 (configuration not stated)	4	2	6	-9	1
OC(COCc1cccs1)CN1CCN(c2cccc(Cl)c2)CC1 (configuration not stated)	-4	-4	2	13	91*
CCOC(=O)C1=C(C)N=c2s/c(=C/c3ccco3)c(=O)n2C1c1cccc(OC)c1 (configuration not stated)	.	16	66*	1	.
